Measurements published in PubChem BioAssay (NCI).
Compounds without any hit were thinned out: in the full panel of roughly 79,000, 15% have a hit. A number with no mark means an inactive call. The source made the active and inactive calls. Rule as the data show it: active = growth inhibition above about 70%; inactive = the rest.

Experiments:
[1] = NCI Yeast Anticancer Drug Screen. Data for the rad50 strain (AID 155);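 also: 0% = growth of vehicle-only cultures of the same strain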; settings: S. cerevisiae rad50 strain growth inhibition, hits give high values
Method in brief: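 Cells are treated with compound, grown, and their growth is then scored against vehicle-only cultures of the same repair-deficient yeast strain.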

[2] = NCI Yeast Anticancer Drug Screen. Data for the mec2-1 strain (AID 157); settings: S. cerevisiae mec2-1 strain, hits give high values
Method in brief: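 Yeast mec2-1 mutant treated with compound. Readout: growth inhibition vs vehicle controls.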

[3] = NCI Yeast Anticancer Drug Screen. Data for the sgs1 mgt1 strain (AID 161);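 also: 0% = growth of cultures given vehicle only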; settings: S. cerevisiae sgs1 mgt1 strain, hits give high values
Method in brief: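 Genetically altered yeast, compound exposure, growth inhibition relative to vehicle.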

[4] = NCI Yeast Anticancer Drug Screen. Data for the cln2 rad14 strain (AID 165);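 also: 0% = growth equal to vehicle treated cultures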; settings: S. cerevisiae cln2 rad14 strain, hits give high values
Method in brief: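 cln2 rad14 yeast strain; compound exposure; growth inhibition read vs vehicle controls.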

[5] = NCI Yeast Anticancer Drug Screen. Data for the bub3 strain (AID 167); settings: S. cerevisiae bub3 mutant strain, hits give high values
Method in brief: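 Part of a panel of yeast mutants defective in DNA damage repair or cell cycle regulation. Each strain is grown with compound, and inhibition is calculated relative to solvent-treated cultures.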

[6] = NCI Yeast Anticancer Drug Screen. Data for the mlh1 rad18 strain (AID 175); settings: S. cerevisiae mlh1 rad18 strain growth inhibition, hits give high values
Method in brief: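 Yeast w/ defined DNA-repair lesions; compound exposure; growth vs vehicle controls → % inhibition.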

[7] = at 5.0 µM (retest, dose inferred, filed as 0.5)
[8] = at 50.0 µM (retest, dose inferred, filed as 5.0)

SMILES | growth inhibition [1, 7] | growth inhibition [1, 8] | growth inhibition ([1]; at 50.0 µM) | growth inhibition [2, 7] | growth inhibition [2, 8] | growth inhibition ([2]; at 50.0 µM) | growth inhibition [3, 7] | growth inhibition [3, 8] | growth inhibition ([3]; at 50.0 µM) | growth inhibition [4, 7] | growth inhibition [4, 8] | growth inhibition ([4]; at 50.0 µM) | growth inhibition [5, 7] | growth inhibition [5, 8] | growth inhibition ([5]; at 50.0 µM) | growth inhibition [6, 7] | growth inhibition [6, 8] | growth inhibition ([6]; at 50.0 µM)
COC(=O)Nc1nc2ccc(C3(c4ccc(F)cc4)OCCO3)cc2[nH]1 | 25% | 51% | -6.5% | 9% | 67% | 35% | 20% | 55% | 79% (active) | 11% | 36% | 56.2% | 22% | 72% (active) | 84.1% (active) | 18% | 76% (active) | 80% (active)
CC(C)(C)N/N=C(/Cc1nc2c3c(ccc2[nH]c1=O)C(=O)c1ccccc1C3=O)C(=O)NC1=C(Cl)C(=O)c2ccccc2C1=O | 27% | 91% (active) | 82.8% (active) | 0% | 62% | 46.6% | 27% | 77% (active) | 67.8% | -24% | 39% | 21.7% | 13% | 83% (active) | 67.1% | 21% | 79% (active) | 42.4%
CCOc1cc(F)c([N+](=O)[O-])cc1[N+](=O)[O-] | 92% (active) | 99% (active) | 98.7% (active) | 94% (active) | 100% (active) | 54.4% | 96% (active) | 99% (active) | 51.5% | 97% (active) | 100% (active) | 98.4% (active) | 91% (active) | 99% (active) | 99% (active) | 92% (active) | 100% (active) | 98.5% (active)
CCOC(=O)C1=NN(c2ccccc2)C(=O)/C1=C\N1C(=O)/C(=C/c2cccc(O)c2)SC1=S | -9% | 11% | 6.8% | -16% | 17% | 1.9% | -2% | 9% | 3.45% | -13% | -13% | 60.5% | 4% | 12% | 3.45% | 0% | 10% | -4.9%
C/C=C/c1cc2c(c(=O)o1)C(=O)[C@@H](O)[C@H](C)O2 | 8% | 17% | 23.5% | 11% | 21% | 2% | 15% | 30% | 34.5% | 8% | 11% | -1.15% | 14% | 28% | 18.9% | 8% | 26% | 60.3%
CCOC(=O)C1(C)CCCC1N (configuration not stated) | -1% | 52% | -37.3% | 2% | 93% (active) | -35% | -4% | 42% | -17.6% | 21% | 94% (active) | 53.1% | 14% | 98% (active) | -5.45% | 14% | 82% (active) | 15.7%
C1=C(c2ccccc2)c2ccccc2C1 | 0% | 29% | 75.2% (active) | -23% | 17% | 63.4% | -13% | 12% | 48% | 23% | 19% | 50% | -12% | 18% | 58.9% | 5% | 57% | 49.9%
O=C(/C=C/c1ccccc1)CCC1C(=O)c2ccccc2C1=O | 24% | 40% | 3.25% | 10% | 33% | -9% | 14% | 42% | 1.05% | 10% | 20% | 17.8% | 12% | 51% | -12.6% | 22% | 50% | 4.6%
O=C(O)c1cccc2cccc(-c3c4ccc(=O)c(O)c-4oc4c(O)c(O)ccc34)c12 | 86% (active) | 96% (active) | 87% (active) | 84% (active) | 97% (active) | 90% (active) | 93% (active) | 98% (active) | 90% (active) | 62% | 97% (active) | 89% (active) | 93% (active) | 97% (active) | 87.5% (active) | 96% (active) | 95% (active) | 85.7% (active)
O=C(O)CCCOc1cc(-c2ccccc2F)nc2cc3c(cc12)OCO3 | 11% | 36% | 76.8% (active) | 3% | 31% | 80.8% (active) | 13% | 27% | 71% (active) | 5% | 46% | 71.3% (active) | 9% | 47% | 77.9% (active) | 7% | 52% | 54%
CN1CSC(=S)N(Cc2ccccc2)C1 | 20% | 78% (active) | 73.6% (active) | -5% | 76% (active) | 87.8% (active) | 15% | 67% | 86.6% (active) | 19% | 41% | 21.2% | 25% | 90% (active) | 88.3% (active) | -2% | 89% (active) | 75.3% (active)
O=C(c1ccccc1)c1ccc(O)c2ncccc12 | 23% | 99% (active) | 98.6% (active) | -11% | 99% (active) | 97.8% (active) | 10% | 99% (active) | 99% (active) | -8% | 99% (active) | 98% (active) | 5% | 99% (active) | 98.5% (active) | 17% | 98% (active) | 98.3% (active)
Nc1nc(N)c2cc(Sc3cccc(C(F)(F)F)c3)ccc2n1 | 21% | 77% (active) | 68.5% | 18% | 75% (active) | 53% | 15% | 97% (active) | 79.1% (active) | 22% | 26% | 87.7% (active) | 17% | 74% (active) | 23.9% | 22% | 93% (active) | 88.8% (active)
O=C1C(=O)c2cccnc2-c2ncccc21 | 93% (active) | 98% (active) | 90.8% (active) | 95% (active) | 98% (active) | 93.6% (active) | 95% (active) | 99% (active) | 93.2% (active) | 73% (active) | 96% (active) | 91% (active) | 96% (active) | 98% (active) | 92.2% (active) | 94% (active) | 98% (active) | 91.5% (active)
Oc1ccc(Br)cc1Sc1cc(Br)ccc1O | 6% | 99% (active) | 87.9% (active) | 28% | 99% (active) | 99.7% (active) | 26% | 100% (active) | 99.7% (active) | 14% | 98% (active) | 99.4% (active) | 16% | 99% (active) | 99.2% (active) | 53% | 99% (active) | 99.5% (active)
CN(C)c1ccc(/C=C/c2sc3ccc4ccccc4c3[n+]2C)cc1 | 97% (active) | 96% (active) | 89.1% (active) | 99% (active) | 98% (active) | 89.7% (active) | 100% (active) | 98% (active) | 90.2% (active) | 99% (active) | 97% (active) | 89.5% (active) | 99% (active) | 97% (active) | 89.8% (active) | 98% (active) | 97% (active) | 89.2% (active)
COc1cc(NCc2ccc3nc(N)nc(N)c3c2C)cc(OC)c1OC (tested in a mixture with another compound) | 24% | 54% | 12.3% | 18% | 87% (active) | 51.8% | 12% | 31% | 43.2% | 23% | 23% | 2.8% | 17% | 24% | 5.05% | 23% | 36% | -45.4%
C=C(C)C1CC2(C)C(C)CC(O)CC2C(OC(=O)C=C(C)C)C1O (configuration not stated) | 26% | 73% (active) | 78.3% (active) | 12% | 58% | 69.1% | 21% | 78% (active) | 79.8% (active) | 17% | 25% | 47% | 15% | 78% (active) | 80.1% (active) | 32% | 82% (active) | 69%
CCCCC(CCc1ccc([N+](=O)[O-])cc1)(C(C)=O)C(=O)OCC (configuration not stated) | 1% | -41% | 59.7% | 2% | -10% | 13.1% | -2% | 24% | 47% | -4% | -14% | 4.75% | 11% | 45% | 83.2% (active) | -10% | -50% | 62%
